The values that follow come from PubChem BioAssay (NCATS).

Each structure is given as a SMILES string. Results filed as inconclusive are left out. A call without a number means that no potency is given here. Unmarked numbers belong to inactive results. Calls of active or inactive are those of the source. Calls follow the shape of the dose curve; as a rule, active = well fitted inhibition curve with a large enough effect; inconclusive = small, poorly fitted or top-dose-only effect; inactive = no such curve, though single readings can be large or run the other way.
Potency is read from the fitted curve at half-maximal effect.

This test has as its system Zika virus NS2B-NS3 protease (linked construct). Put plainly: Primary screen NINDS Rhodamine qHTS for Zika virus inhibitors (AID 1347160). Also: nearly all actives have a fitted effect of over 55% in size. As to conditions: purified NS2B-NS3 protease, Rhodamine110 substrate fluorescence; series mostly up to 57.1 µM. An outline of the steps: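 Purified linked NS2B-NS3 protease (NS2B hydrophilic domain joined to NS3 protease by flexible linker), 25 nM in 10 mM Tris-HCl pH 8.0, 0.01% Tween 20. Compounds titrated, 15 min preincubation at room temperature; 1.5 microM Rhodamine110 substrate, FITC fluorescence change over 15 min.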
`COC1CCCC/C(C)=C/C2C=C(C)C(C)C3C(CC(C)C)NC(=O)C23C(=O)C1` (configuration not stated): the Potency entry was “inactive”.

In the case of `CC(=O)O[C@H]1C[C@@H]2[C@]3(CC[C@]4(C)[C@@H](C5(C)CCC(C(C)(C)O)O5)[C@@H](O)C[C@@]24C)C[C@@]32CC[C@H](O[C@@H]3OC[C@@H](O)[C@H](O)[C@H]3O)C(C)(C)[C@H]12` (some centres not stated), the Potency entry is “inactive”.

On to `c1ccc(Nc2nc3c(s2)CCCc2[nH]ncc2-3)nc1`, for which the Potency result is “inactive”.

Take `C[C@@H]1O[C@@H](O[C@H]2[C@H](O)[C@@H](C(=O)O)O[C@@H](O[C@H]3CC[C@@]4(C)C(CC[C@]5(C)C4CC=C4C6CC(C)(C)CC[C@]6(C(=O)O)CC[C@]45C)C3(C)C)[C@@H]2O[C@@H]2O[C@H](CO)[C@@H](O)[C@H](O)[C@H]2O)[C@H](O)[C@H](O)[C@H]1O` (some centres not stated): the Potency result is “inactive”.

Regarding `CC1CCC2(C)C(CC(O)C(O)C23CO3)C1(C)CCC1=CC(O)OC1=O` (configuration not stated), the Potency result is “inactive”.

On to `CC(C)C1(O[C@@H]2O[C@H](CO)[C@@H](O)[C@H](O)[C@H]2O)CC=C(CO)CC1` (some centres not stated), for which the Potency result is “inactive”.

On to `NCCCC[C@H](NC(=O)[C@@H]1Cc2ccccc2CN1C(=O)CCC(=O)c1ccccc1)C(=O)NCC(c1ccccc1)c1ccccc1`, for which the Potency entry is “inactive”.

Take `CCC[C@@H]1C[C@@H](C(=O)N[C@@H]([C@H]2O[C@H](SC)[C@H](O)[C@@H](O)[C@@H]2O)[C@@H](C)O)N(C)C1`: the Potency entry is “inactive”.

In the case of `C=C(C)[C@H]1C[C@@H](O)C(=C)CC[C@@H](O)C(=C)[C@@H](O)C1`, the Potency result was “inactive”.

With `CN(C)c1cccc(-c2c3c(=O)n(-c4ccccc4Cl)[nH]c3cc(=O)n2C)c1`, the Potency entry is “inactive”.

`C[C@@H]1O[C@@H](O[C@H]2[C@H](OC(=O)[C@]34CCC(C)(C)C[C@H]3C3=CCC5[C@@]6(C)C[C@H](O)[C@H](O[C@@H]7O[C@H](CO)[C@@H](O[C@@H]8O[C@H](CO)[C@@H](O)[C@H](O)[C@H]8O)[C@H](O)[C@H]7O)[C@@](C)(CO)C6[C@H](O)C[C@@]5(C)[C@]3(C)C[C@H]4O)OC[C@H](O)[C@@H]2O)[C@H](O)[C@H](O)[C@H]1O[C@@H]1OC[C@@H](O)[C@H](O[C@@H]2OC[C@](O)(CO)[C@H]2O)[C@H]1O` (some centres not stated): the activity change, negative = inhibition is -19.4% [at 10.7 µM].

`CC(=O)C1CCC2(C)C3=C(CCC12C)C1(C)CCC(=O)C(C)(C)C1CC3` (configuration not stated): the Potency result is “inactive”.

Take `CCNC(=O)[C@@H]1CCCN1C(=O)[C@H](CCCN=C(N)N)NC(=O)[C@H](CC(C)C)NC(=O)[C@@H](C)NC(=O)[C@H](Cc1ccc(O)cc1)NC(=O)[C@H](CO)NC(=O)[C@H](Cc1c[nH]c2ccccc12)NC(=O)[C@H](Cc1cnc[nH]1)NC(=O)[C@@H]1CCC(=O)N1`: the Potency result is “inactive”.

With `CC1(C)CCC(C)(C)c2cc([C@@H](O)C(=O)Nc3ccc(C(=O)O)cc3F)ccc21`, the Potency was 14.1 µM (active).

Turning to `O=C(O)CCc1cccc(O[C@@H]2O[C@H](CO)[C@@H](O)[C@H](O)[C@H]2O)c1O`, the Potency result was “inactive”.

On to `CC1=CC(=O)C2C(C)(C)CCCC2(C)C12CCC1(COC(=O)C1)O2` (configuration not stated), for which the Potency result was “inactive”.

Consider `COC(=O)C1C(CC(C)=O)C=CC(O)C12Oc1cc(C)cc(O)c1C2=O` (configuration not stated), for which the Potency result is “inactive”.

As to `CN1C(=O)c2ccccc2NC(=O)[C@]12O[C@@H]2c1cccc(O)c1`, the Potency result is “inactive”.

As to `CCC(C)/C=C(C)/C=C/C1=CC2=C(Cl)C(=O)C(C)(OC(C)=O)C(=O)C2=CN1C1CCCCN(C(CCC(N)=O)C(=O)O)C1=O` (configuration not stated), the Potency result is “inactive”.

As to `C=C1CCC2C(OC(=O)C2(O)COC(C)=O)C2C(=C)C(O)CC12` (configuration not stated), the Potency entry is “inactive”.

`COc1cc(C(O)C(CO)Oc2ccc(CCCO[C@@H]3O[C@@H](C)[C@H](O)[C@@H](O)[C@H]3O)cc2OC)ccc1O` (some centres not stated): the Potency entry was “inactive”.

For the compound `CC1(C)O[C@@]2(C)CC[C@@H]1C[C@@H]2OC1OC(CO)C(O)C(O)C1O` (some centres not stated), the Potency is 11.2 µM (active).

As to `CC1CCC2C(C(=O)O)=CC3CC(C)(C)CC132` (configuration not stated), the Potency is 25.1 µM (active).

In the case of `C[C@]1(O)CC[C@@H]2C(C(=O)O)=CO[C@@H](O[C@@H]3O[C@H](COC(=O)c4ccc(O)cc4)[C@@H](O)[C@H](O)[C@H]3O)[C@@H]21`, the Potency entry was “inactive”.

In the case of `C=C1CCC2C(C)(C)C(O)CCC2(C)C1CCC(C)CCOC(=O)CCC(=O)O` (configuration not stated), the Potency entry is “inactive”.

Turning to `C=C1CCC2[C@@](C)(C=O)CCC[C@]2(C)[C@H]1CC/C(C)=C/CO` (some centres not stated), the Potency result is “inactive”.

For the compound `C[C@H]1[C@H](C)CC[C@]2(C(=O)O[C@@H]3O[C@H](CO)[C@@H](O)[C@H](O)[C@H]3O)CC[C@]3(C(=O)O)C(=CCC4[C@@]5(C)CC[C@H](O[C@@H]6O[C@H](CO)[C@@H](O)[C@H](O)[C@H]6O)C(C)(C)C5CC[C@]43C)[C@H]12` (some centres not stated), the Potency entry was “inactive”.
